Screens (PubChem)
KDM4E inh: blocks human JMJD2E demethylase activity; Potency, µM (series often up to 57.1 µM), without a hit: at the highest dose activity change, negative = inhibition, actives largely listed as inhibitors; actives 1.6% (n = 230,000); B2RXH2; JMJD2E catalytic domain, FDH-coupled NADH fluorescence (FDH is formaldehyde dehydrogenase);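 also: potency is read from the fitted curve at half-maximal effect; 0% = wells with enzyme and -100% = buffer wells without enzyme; nearly all actives have a fitted effect of over 50% in size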
Target sequence (B2RXH2 1-337 limits assumed): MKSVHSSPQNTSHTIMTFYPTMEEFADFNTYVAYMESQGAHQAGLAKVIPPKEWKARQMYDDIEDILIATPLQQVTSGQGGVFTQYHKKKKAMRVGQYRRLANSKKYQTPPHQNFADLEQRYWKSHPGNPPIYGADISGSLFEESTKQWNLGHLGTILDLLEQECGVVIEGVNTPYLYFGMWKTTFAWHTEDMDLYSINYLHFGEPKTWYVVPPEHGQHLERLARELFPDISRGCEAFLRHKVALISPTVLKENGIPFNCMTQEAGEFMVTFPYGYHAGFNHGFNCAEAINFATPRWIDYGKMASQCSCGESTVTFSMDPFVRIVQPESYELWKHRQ
Tau fluor cs: counter-screen for tau fibril formation inhibitors. tau K18 P301L Alexa594 fluorescence, heparin fibrillization. Potency, µM (series often up to 57.7 µM), for the others: at the highest dose activity change, negative = decrease. actives 0.93% (n = 280,000); also: potency is read from the fitted curve at half-maximal effect; nearly all actives have a fitted effect of over 55% in size
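Human tau K18 P301L (15 uM unlabeled, 0.24 uM Alexa 594-labeled) in 100 mM sodium acetate pH 7 with 20 uM heparin, 6 hr at 37 C. ThT 30 uM added, 1 hr ambient; Alexa 594 FP and total fluorescence read at 555/632 nm.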
Tau FP inhib: tau fibrillization inhibition (FP); P10636; K18 P301L tau heparin fibrillization, Alexa594 FP, 6 h; Potency, µM (highest dose often 57.7 µM), inactives show at the top dose activity, negative = inhibition, hits mostly inhibitors; actives 0.39% (n = 280,000); AID 1468; also: potency is read from the fitted curve at half-maximal effect; nearly all actives have a fitted effect of over 55% in size
Target sequence (P10636 561-689 P618L limits assumed): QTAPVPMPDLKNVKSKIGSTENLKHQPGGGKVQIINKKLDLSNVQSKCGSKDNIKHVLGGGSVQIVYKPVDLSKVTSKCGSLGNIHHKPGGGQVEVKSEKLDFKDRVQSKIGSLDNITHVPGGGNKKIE
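Steps: dispense K18 P301L tau (15 uM plus 0.24 uM Alexa 594 tracer, final) in pH 7 sodium acetate; add compound; add heparin (20 uM final); incubate 6 hr, 37 C; add ThT (30 uM final); after 1 hr ambient, read FP.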
Sfp inh: Sfp phosphopantetheinyl transferase inhibition. Q9F4F7. Biochemical Sfp PPTase activity, qHTS. Potency, µM, without a hit: largest response in the series, negative = inhibition, hits mostly inhibitors. actives 3.5% (n = 310,000). AID 1490;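 also: the enzyme is Sfp with the accession as filed and its product quenches rhodamine fluorescence; potency is read from the fitted curve at half-maximal effect; 0% = enzyme reaction without inhibitor and -100% = no enzyme wells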
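Step 1, compound plus 15 nM Sfp-PPTase, 15 min, room temperature. Step 2, add rhodamine-CoA (5 uM) and BHQ-2-YbbR (12.5 uM). Step 3, read 525/598 nm fluorescence at 0 and 30 min.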
FBPA coupling cs: counter-screen for Giardia aldolase inhibitors: coupling enzyme system; coupling enzyme system counterscreen, AmpLite Red fluorescence; activity change, negative = inhibition, % at 58.2 µM, hits read low; actives 0.67% (n = 290,000); in the data active = activity change below about -30%
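Final compound at 57.5 uM, incubated 10 min at RT with coupling enzyme reagent (glyceraldehyde-3-phosphate), then 20 min with substrate and AmpLite Red detection. Fluorescence read at 525/598 nm; tests interference with the coupling assay, not aldolase inhibition.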
Tau fibril ThT: inhibitors of human tau fibril formation, thioflavin T binding; P10636; recombinant tau K18 P301L, heparin-induced fibrillization, ThT fluorescence; Potency, µM (highest dose often 57.4 µM), without a hit: top-dose activity, negative = inhibition, actives largely listed as inhibitors; actives 2.1% (n = 270,000); also: potency is read from the fitted curve at half-maximal effect; nearly all actives have a fitted effect of over 55% in size
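Fibril formation assay: tau K18 P301L at 15 uM with trace Alexa 594 label, heparin inducer 20 uM, pH 7 sodium acetate buffer, 37 C for 6 hr; endpoint ThT signal.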
* = called active by the depositor; ? = inconclusive; . = no result given; [ ] = dose if it differs, or a comment. The list is not random: actives were taken first. Their share in the collection is about 5.3%. Unless noted, calls follow the shape of the dose curve; as a rule, active = well fitted curve in the direction sought with a large enough effect; inconclusive = small, poorly fitted or top-dose-only effect, or another doubt; inactive = no such curve, though single readings can be large; an effect the other way counts as inactive or inconclusive. Unless noted, % is scaled to controls: 0 for no effect and ±100 for the full control effect.

SMILES	KDM4E inh	Tau fluor cs	Tau FP inhib	Sfp inh	FBPA coupling cs	Tau fibril ThT
COc1ccc(/C=N/Nc2cc(C)nc3ccccc23)cc1	.	.	.	28µM*	-2	.
COc1ccc(CNc2cc(-c3ccccc3C)ncn2)c(OC)c1	.	.	.	-28%	-1	.
CC1(C)Oc2ccc3ccc(=O)oc3c2/C(=C/Nc2cccc(O)c2)C1=O	-11%	?	-5%	-6%	0	?
O=C(NCCO)c1ccc2nc(-c3ccco3)c(-c3ccco3)nc2c1	?	14µM*[quencher]	?	10µM*	-47*	16µM*
CCOC(=O)CN1C(c2ccc(O)cc2)Nc2ccc(Br)cc2C1c1ccccc1 (stereo not given)	-2%	7.1µM*[quencher]	?	15%	-1	?
CN(C)CC#CCCCCCCC#CCN(C)C	-11%	-14%	-4%	2%	3	-9%
COC(=O)c1ccc(C(=S)N2CCCCC2)cc1	10%	-1%	3%	14%	-1	0%
CCn1c(SCc2cccc(Br)c2)nnc1-c1nonc1NC(C)=O	.	-10%	4%	.	.	-3%
O=C(CCS(=O)(=O)c1cccs1)Nc1ccc(C(=O)Nc2ccccc2F)cc1	.	-5%	-14%	.	.	8%
CCOc1ccc2cc(-c3nnc(Nc4ccccc4F)s3)c(=O)oc2c1	.	-15%	-8%	.	.	?
O=C(O)c1ccc(Nc2nc(-c3ccc([N+](=O)[O-])cc3)nc3ccccc23)cc1	.	.	.	50µM*	-2	.
O=C(Oc1ccc(Br)cc1C(=S)N1CCOCC1)c1ccc([N+](=O)[O-])cc1[N+](=O)[O-]	.	.	.	50µM*	-18	.
CCOC(=O)Cn1nnnc1CN(Cc1ccc(OC)cc1)Cc1cc2cc(C)cc(C)c2[nH]c1=O	5%	2%	7%	35µM*	1	0%
COc1cc(/C=C2\SC(N)=NC2=O)ccc1OCC(=O)Nc1ccc(C)cc1	-9%	-22%	?	-4%	1	?
CCOC(=O)N1CCc2c(sc3c2C(=O)NC(c2ccc(C(=O)OC)cc2)N3)C1 (stereo not given)	.	-11%	-2%	.	.	?
C=C(C)C(=O)Nc1cccc(C2=NOC3(C2)C[C@@H](C(N)=O)N(C(=O)/C=C/C=C/C)C3)c1 (stereo not given in full)	-14%	9%	-3%	32µM*	4	-3%
C/C(=N\Nc1ccc(Cl)c(C(=O)O)c1)c1ccccn1	-4%	-8%	7%	79µM*	-5	-10%
Cc1nn2c(=O)cc(COC(=O)c3cccs3)nc2s1	.	10%	13%	.	.	3%
N#CC1=C2Sc3ccccc3N2CCCC1=O	11%	3%	-2%	15%	12	10%
O=C(NCC(c1cccs1)S(=O)(=O)c1cccs1)c1cccc(F)c1 (stereo not given)	.	-4%	-6%	.	.	-2%
Cc1cccc(C(CC(=O)NCCc2ccccc2)c2ccccc2)c1O (stereo not given)	-20%	-21%	-1%	79µM*	0	-7%
Cc1nnc(SCC2=C(C(=O)O)N3C(=O)C(NC(=O)c4cc(F)c(F)cc4Cl)C3SC2)s1 (stereo not given)	-9%	9%	-4%	50µM*	2	-9%
Cc1cccc(-c2nnn3c2nc(NCCc2ccc(S(N)(=O)=O)cc2)c2cc(Cl)ccc23)c1	.	-21%	-15%	.	.	11%
CCOC(=O)c1c(N)sc(C)c1-c1ccccc1	.	?	?	35µM*	-10	-7%
Cc1cccc(NC(=S)NNC(=O)c2ccccc2Br)c1	8%	-11%	5%	-4%	4	-15%
COc1cccc(/C=N/c2oc(-c3ccccc3)cc2C#N)c1O	?	-27%	1%	?	-2	14µM*
